Laboratory results: PubChem BioAssay AID1159580 (chemical genetic matrix, 2015)
The whole screen tested about 5,500 compounds, of which about 2,000 (36%) were called active. About 18% were inconclusive and are not listed. Cut-off read from the data, not from the text of the source: active = normalized growth mostly below about 0.91 (no sharp cut-off); inconclusive = no clear call, values can overlap the other calls; inactive = mostly above about 0.92. The list shows a part of the results.

Test: chemical genetic growth profiling, strain panel (AID 1159580);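 note: tested at 20 µM; growth read once vehicle control cultures reached saturation at 30 °C; 1 = growth at the plate median or of vehicle wells; lower values mean less growth of the strain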
Details: S. cerevisiae deletion strains, growth OD

Measured: normalized growth

COc1cc([C@@H]2c3cc4c(cc3[C@@H](O)C3COC(=O)C32)OCO4)cc(OC)c1O (stereo not given in full)
inactive: locus YAL021C, strain ccr4, hits give low values 0.971 | locus YAL026C, strain drs2, hits give low values 0.982 | locus YAL030W, strain snc1, hits give low values 0.986 | locus YBL061C, strain skt5, hits give low values 0.988 | locus YBR009C, strain hhf1, hits give low values 0.988 | locus YBR023C, strain chs3, hits give low values 1 | locus YBR171W, strain sec66, hits give low values 0.996 | locus YBR231C, strain swc5, hits give low values 1 | locus YBR279W, strain paf1, hits give low values 0.997 | locus YCL011C, strain gbp2, hits give low values 0.988 | locus YCL016C, strain dcc1, hits give low values 0.981 | locus YCL061C, strain MRC1, hits give low values 0.978 | locus YCL069W, strain vba3, hits give low values 0.985 | locus YCR088W, strain abp1, hits give low values 0.988 | locus YDL005C, strain med2, hits give low values 0.979 | locus YDL040C, strain nat1, hits give low values 0.981 | locus YDR001C, strain nth1, hits give low values 0.977 | locus YDR069C, strain doa4, hits give low values 0.988 | locus YDR137W, strain rgp1, hits give low values 1 | locus YDR159W, strain sac3, hits give low values 0.994 | locus YDR195W, strain ref2 0.944 | locus YDR297W, strain sur2, hits give low values 0.989 | locus YDR334W, strain swr1, hits give low values 0.977 | locus YDR335W, strain msn5, hits give low values 0.985 | locus YDR392W, strain spt3, hits give low values 1.01 | locus YEL003W, strain gim4, hits give low values 0.997 | locus YEL037C, strain rad23, hits give low values 0.981 | locus YEL061C, strain CIN8 (second series), hits give low values 0.991 | locus YER015W, strain faa2, hits give low values 0.993 | locus YER016W, strain bim1, hits give low values 0.987 | locus YER111C, strain swi4, hits give low values 0.981 | locus YER155C, strain BEM2 (second series), hits give low values 1.01 | locus YFR010W, strain ubp6, hits give low values 0.973 | locus YGL167C, strain pmr1, hits give low values 0.975 | locus YGL173C, strain kem1, hits give low values 0.992 | locus YGL227W, strain vid30, hits give low values 0.995 | locus YGL240W, strain doc1, hits give low values 1.01 | locus YGL253W, strain hxk2, hits give low values 0.934 | locus YHR013C, strain ard1, hits give low values 0.964 | locus YHR027C, strain rpn1, hits give low values 0.986 | locus YHR030C, strain SLT2, hits give low values 1.03 | locus YHR079C, strain IRE1, hits give low values 1.04 | locus YHR142W, strain chs7, hits give low values 0.971 | locus YJL092W, strain hpr5, hits give low values 0.977 | locus YJL095W, strain BCK1 (second series), hits give low values 0.981 | locus YJL095W, strain BCK1, hits give low values 1.02 | locus YJL115W, strain asf1, hits give low values 0.966 | locus YJL129C, strain trk1, hits give low values 0.977 | locus YJL154C, strain vps35, hits give low values 0.985 | locus YJL164C, strain tpk1, hits give low values 0.967 | locus YJL166W, strain qcr8, hits give low values 0.997 | locus YJL187C, strain SWE1, hits give low values 1 | locus YJR066W, strain TOR1, hits give low values 0.993 | locus YKL160W, strain elf1, hits give low values 0.973 | locus YKR026C, strain gcn3, hits give low values 0.991 | locus YKR091W, strain srl3, hits give low values 0.978 | locus YLL001W, strain dnm1, hits give low values 0.953 | locus YLL026W, hits give low values 0.987 | locus YLL041C, strain sdh2, hits give low values 0.979 | locus YLR027C, strain aat2, hits give low values 0.991 | locus YLR113W, strain HOG1, hits give low values 1.03 | locus YLR221C, strain rsa3, hits give low values 1.02 | locus YLR258W, strain gsy2, hits give low values 0.985 | locus YLR262C, strain YPT6 (second series), hits give low values 1.05 | locus YLR320W, strain mms22, hits give low values 1.02 | locus YLR342W, strain FKS1, hits give low values 0.986 | locus YLR357W, strain rsc2, hits give low values 0.966 | locus YLR370C, strain arc18, hits give low values 0.983 | locus YLR384C, strain iki3, hits give low values 0.982 | locus YML120C, strain ndi1, hits give low values 0.985 | locus YMR058W, strain fet3, hits give low values 0.979 | locus YMR125W, strain sto1, hits give low values 0.979 | locus YMR129W, hits give low values 0.997 | locus YMR205C, strain PFK2, hits give low values 0.965 | locus YMR231W, strain pep5, hits give low values 0.977 | locus YNL071W, strain lat1, hits give low values 0.991 | locus YNL183C, strain NPR1, hits give low values 0.997 | locus YNL209W, strain ssb2, hits give low values 0.993 | locus YNL248C, strain rpa49, hits give low values 0.959 | locus YNL322C, strain KRE1 (second series), hits give low values 0.991 | locus YNR049C, strain mso1, hits give low values 0.986 | locus YOR001W, strain rrp6, hits give low values 0.979 | locus YOR070C, strain gyp1, hits give low values 0.983 | locus YOR080W, strain dia2, hits give low values 1 | locus YOR083W, strain WHI5, hits give low values 0.982 | locus YOR106W, strain vam3, hits give low values 0.958 | locus YOR231W, strain MKK1, hits give low values 1.03 | locus YOR265W, strain rbl2, hits give low values 0.987 | locus YOR270C, strain vph1, hits give low values 0.94 | locus YOR290C, strain snf2, hits give low values 0.952 | locus YPL051W, strain arl3, hits give low values 1.03 | locus YPL078C, strain atp4, hits give low values 0.949 | locus YPL106C, strain sse1, hits give low values 0.99 | locus YPL240C, strain hsp82, hits give low values 0.994 | locus YPL256C, strain CLN2, hits give low values 1.02
